We go through seven compounds from PubChem BioAssay (Tox21).

Molecules are shown by their SMILES. Values joined by “and” are separate entries in the source; they are usually repeats but may differ in a detail not shown here. Equal values may be shown once. Records with an inconclusive call do not appear. Active and inactive are the calls of the source. Unless noted, the call rests on the fitted dose curve; in most records, active means well fitted curve in the direction sought with a large enough effect in the repeat runs; inconclusive means weak or mixed curves; inactive means no such curve, though single readings can be large; an effect the other way counts as inactive or inconclusive.

Assay [1] can be described thus: qHTS assay for small molecules that induce genotoxicity in human embryonic kidney cells expressing luciferase-tagged ATAD5 (AID 651632). Further: nearly all actives have a fitted effect of over 15% in size. In short, it runs like this:
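ATAD5-luc HEK293T, 2,000 cells/well; cpd or DMSO pin-transferred; 16 hr, 37C/5% CO2; Amplite 30 min RT; luminescence.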
For orientation: Quantitative high-throughput screening tests each substance at several concentrations.

The nature of assay [2]: qHTS assay for small molecule agonists of the p53 signaling pathway - cell viability (AID 651633; calls by dose curve;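 further: p53RE-bla HCT reporter cells with a stable beta-lactamase p53 reporter; series mostly up to about 83 µM; nearly all actives have a fitted effect of over 30% in size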). In outline:
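Viability counter-read: CellTiter-Glo luminescence (30 min, room temperature) in the same p53RE-bla plates. These plates had been exposed to compounds for 16 h at 37 C.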

Assay [3] in a line: qHTS assay to test for compound auto fluorescence at 590 nm (red) in HepG2 cells (AID 720674). In short, it runs like this: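 Red autofluorescence (Ex/Em 540/590 nm, Rose Bengal sodium equivalents) was measured in HepG2 cells, 2,000 per well in MEM plus 10% FBS, plated overnight at 37 C. Readings were taken 1 hr after adding 23 nL compound or DMSO, at 37 C and 5% CO2.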
Assay [4] in a line: qHTS assay to test for compound auto fluorescence at 460 nm (blue) in HEK293 cells (AID 720678). In short, it runs like this:
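Blue read-out at excitation 405 nm and emission 460 nm follows overnight compound exposure of HEK293 cells at 37C in 5% CO2. Activity is given as auto fluorescence equivalency to triamterene.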

Assay [5] can be described thus: qHTS assay to test for compound auto fluorescence at 590 nm (red) in HEK293 cells (AID 720679). In outline:
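Red channel, Ex/Em 540/590nm; signal expressed as equivalency to Rose Bengal sodium. HEK293, 2,000 cells/well, 10% dialyzed FBS; 23 nL compound pinned after 4-5 hr attachment; overnight 37C/5% CO2 before reading.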

Assay [6] in a line: qHTS assay to test for compound auto fluorescence at 460 nm (blue) in HepG2 cells (AID 720687). In short, it runs like this: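 Blue-channel autofluorescence (Ex/Em 405/460 nm, triamterene-equivalent) was measured after 1 hr compound exposure at 37 C, 5% CO2. Cells were HepG2, plated overnight at 37 C in MEM plus 10% FBS.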
The target in assay [7] is Glucocorticoid receptor (Homo sapiens) (UniProt P04150). Description: qHTS assay to identify small molecule agonists of the glucocorticoid receptor (GR) signaling pathway (AID 720691; active means well fitted activation curve with a large enough effect in the signal ratio in the repeat runs, not every such curve was filed as active; the % refers to the signal ratio). In short, it runs like this: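 Fluorescence intensity from LiveBLAzer B/G FRET substrate (2 h, room temperature) reports beta-lactamase expression driven by the glucocorticoid response element in GR-bla HeLa cells after 18 h compound exposure at 37 C.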

Assay [8] can be described thus: qHTS assay to identify small molecule antagonists of the glucocorticoid receptor (GR) signaling pathway - cell viability counter screen (AID 720693). Further: nearly all actives have a fitted effect of over 55% in size.
A short description of assay [9]: qHTS assay for identifying genotoxic compounds that show differential cytotoxicity against isogenic chicken DT40 cell lines with known DNA damage response pathways - wild type cell line (AID 743012). Further: nearly all actives have a fitted effect of over 60% in size. Further: potency means the concentration at half of the fitted maximal effect. In short, it runs like this:
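Wild type DT40, 300 cells/well, ~0.5 h settle at 37 C/5% CO2; compounds in DMSO added by pintool; 40 h at 37 C/5% CO2; CellTiter-Glo, 30 min RT; luminescence.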

The nature of assay [10]: qHTS assay for identifying genotoxic compounds that show differential cytotoxicity against isogenic chicken DT40 cell lines with known DNA damage response pathways - Rad54/Ku70 mutant cell line (AID 743015). Further: nearly all actives have a fitted effect of over 60% in size. Further: potency means the concentration at half of the fitted maximal effect.
Assay [11] in a line: qHTS assay to identify small molecule antagonists of the androgen receptor (AR) signaling pathway - cell viability counter screen (AID 743033; further: nearly all actives have a fitted effect of over 45% in size).
The nature of assay [12]: qHTS assay to identify small molecule antagonists of the thyroid receptor (TR) signaling pathway - cell viability counter screen (AID 743064). Further: nearly all actives have a fitted effect of over 50% in size. In outline: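 In-well cytotoxicity read by CellTiter-Fluor (30 min, 37 C) following 23.5 h exposure of GH3 cells bearing a TRE-luciferase sensor. Compounds were added alongside 1 nM (final) T3 to drive TR transactivation.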
Assay [13] in a line: qHTS assay to identify small molecule antagonists of the thyroid receptor (TR) signaling pathway (AID 743065). Further: series mostly up to about 70 µM; nearly all actives have a fitted effect of over 55% in size. In short, it runs like this: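 Antagonism measured as loss of luciferase signal in GH3 cells stably carrying a TRE-luciferase reporter, co-treated with compound and T3 (1 nM final) for 23.5 h at 37 C. Viability was read in the same well by CellTiter-Fluor.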
Assay [14] has as its target Estrogen receptor (Homo sapiens) (UniProt P03372). Description: qHTS assay to identify small molecule agonists of the estrogen receptor alpha (ER-alpha) signaling pathway (AID 743075; calls by dose curve;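 further: HEK293 GripTite cells with ER-alpha and UAS-driven beta-lactamase reporter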).
For assay [15] the target is unchanged. In words: qHTS assay to identify small molecule agonists of the estrogen receptor alpha (ER-alpha) signaling pathway using the BG1 cell line (AID 743079). Further: nearly all actives have a fitted effect of over 20% in size.
Assay [16] deals with Peroxisome proliferator-activated receptor gamma (Homo sapiens) (UniProt P37231). Description: qHTS assay to identify small molecule agonists of the peroxisome proliferator-activated receptor gamma (PPARg) signaling pathway (AID 743094; active means well fitted activation curve with a large enough effect in the signal ratio in the repeat runs, not every such curve was filed as active; the % refers to the signal ratio). In short, it runs like this: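 Beta-lactamase FRET fluorescence was the read-out after a 1 h room-temperature substrate step, following 17 h compound treatment at 37C of HEK293H cells expressing a UAS-driven bla reporter responsive to PPARg.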

Assay [17] deals with Nuclear receptor subfamily 1 group I member 2 (Homo sapiens) (UniProt O75469). Description: CYP3A4 induction through human pregnane X receptor (PXR) by small molecules, qHTS assay (AID 1346984). Further: nearly all actives have a fitted effect of over 40% in size. In short, it runs like this: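 Luminescence readout: luciferase signal after One-Glo (30 min, room temperature), following 3 h at 37C with 3uM final Luciferin-IPA P450 substrate. Cells were DPX-2 (HepG2, PXR/CYP3A4-luc co-transfected) dosed for 24 h.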

For assay [18] the target is unchanged. In words: Human pregnane X receptor (PXR) activation by small molecules, qHTS assay (AID 1346985). Further: nearly all actives have a fitted effect of over 40% in size. In outline:
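DPX-2 cells (HepG2 co-transfected with a PXR response element and a CYP3A4-promoter luciferase construct) were seeded at 2,000 per well, rested 5 hr at 37C, then exposed to DMSO-dissolved compounds for 24 hr. Activation was read as luciferase luminescence.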

Assay [19] in a line: qHTS assay for identifying genotoxic compounds that show differential cytotoxicity against isogenic chicken DT40 cell lines with known DNA damage response pathways - Rev3 mutant cell line (AID 743014). Further: nearly all actives have a fitted effect of over 55% in size. Further: potency means the concentration at half of the fitted maximal effect.
Assay [20] deals with Glucocorticoid receptor (Homo sapiens) (UniProt P04150). Description: qHTS assay to identify small molecule antagonists of the glucocorticoid receptor (GR) signaling pathway (AID 720692; active means well fitted inhibition curve with a large enough effect in the signal ratio in the repeat runs, not every such curve was filed as active; the % refers to the signal ratio). In outline: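 HeLa GR-bla cells; cmpd + dex 5 nM final, 18 h 37 C; LiveBLAzer B/G FRET substrate 2 h RT; fluorescence intensity read. Antagonist mode, qHTS.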

Sequence of Estrogen receptor (Homo sapiens) (P03372 whole entry, looked up): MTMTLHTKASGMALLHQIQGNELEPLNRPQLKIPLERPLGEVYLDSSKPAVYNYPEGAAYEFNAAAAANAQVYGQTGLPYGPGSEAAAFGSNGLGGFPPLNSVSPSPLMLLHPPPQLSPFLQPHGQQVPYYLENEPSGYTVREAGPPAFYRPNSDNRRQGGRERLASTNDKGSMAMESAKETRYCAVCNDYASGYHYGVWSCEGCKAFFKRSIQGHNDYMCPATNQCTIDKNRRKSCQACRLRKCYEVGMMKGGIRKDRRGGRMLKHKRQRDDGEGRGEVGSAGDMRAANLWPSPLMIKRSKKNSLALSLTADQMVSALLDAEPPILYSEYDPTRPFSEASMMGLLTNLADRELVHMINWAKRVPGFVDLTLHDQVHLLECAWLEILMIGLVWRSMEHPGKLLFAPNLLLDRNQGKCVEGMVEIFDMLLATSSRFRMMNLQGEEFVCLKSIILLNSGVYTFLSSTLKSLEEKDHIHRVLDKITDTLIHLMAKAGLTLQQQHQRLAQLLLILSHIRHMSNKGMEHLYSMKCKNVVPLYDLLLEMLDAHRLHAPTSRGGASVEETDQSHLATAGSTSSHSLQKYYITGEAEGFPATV
Sequence of Glucocorticoid receptor (Homo sapiens) (P04150 whole entry, looked up): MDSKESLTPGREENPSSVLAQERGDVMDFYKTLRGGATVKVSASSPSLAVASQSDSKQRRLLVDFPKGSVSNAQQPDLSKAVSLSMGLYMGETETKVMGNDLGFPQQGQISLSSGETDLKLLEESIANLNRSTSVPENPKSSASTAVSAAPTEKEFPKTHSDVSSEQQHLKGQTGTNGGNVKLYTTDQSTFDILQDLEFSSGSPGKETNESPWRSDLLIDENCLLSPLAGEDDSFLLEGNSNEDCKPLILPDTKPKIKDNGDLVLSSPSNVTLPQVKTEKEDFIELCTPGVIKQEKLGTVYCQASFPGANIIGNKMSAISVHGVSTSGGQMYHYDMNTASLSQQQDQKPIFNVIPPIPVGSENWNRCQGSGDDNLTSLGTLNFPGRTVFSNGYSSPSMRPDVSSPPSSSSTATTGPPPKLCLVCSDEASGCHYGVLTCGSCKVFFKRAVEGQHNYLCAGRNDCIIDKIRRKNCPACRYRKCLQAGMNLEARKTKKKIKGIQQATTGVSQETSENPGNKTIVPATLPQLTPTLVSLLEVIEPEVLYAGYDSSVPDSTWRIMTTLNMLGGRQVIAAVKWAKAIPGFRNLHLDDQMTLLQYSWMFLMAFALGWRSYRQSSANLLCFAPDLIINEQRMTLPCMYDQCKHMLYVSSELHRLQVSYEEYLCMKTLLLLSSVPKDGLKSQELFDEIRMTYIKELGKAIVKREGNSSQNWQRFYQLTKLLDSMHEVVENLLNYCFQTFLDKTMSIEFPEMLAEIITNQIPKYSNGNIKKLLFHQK
Sequence of Peroxisome proliferator-activated receptor gamma (Homo sapiens) (P37231 whole entry, looked up): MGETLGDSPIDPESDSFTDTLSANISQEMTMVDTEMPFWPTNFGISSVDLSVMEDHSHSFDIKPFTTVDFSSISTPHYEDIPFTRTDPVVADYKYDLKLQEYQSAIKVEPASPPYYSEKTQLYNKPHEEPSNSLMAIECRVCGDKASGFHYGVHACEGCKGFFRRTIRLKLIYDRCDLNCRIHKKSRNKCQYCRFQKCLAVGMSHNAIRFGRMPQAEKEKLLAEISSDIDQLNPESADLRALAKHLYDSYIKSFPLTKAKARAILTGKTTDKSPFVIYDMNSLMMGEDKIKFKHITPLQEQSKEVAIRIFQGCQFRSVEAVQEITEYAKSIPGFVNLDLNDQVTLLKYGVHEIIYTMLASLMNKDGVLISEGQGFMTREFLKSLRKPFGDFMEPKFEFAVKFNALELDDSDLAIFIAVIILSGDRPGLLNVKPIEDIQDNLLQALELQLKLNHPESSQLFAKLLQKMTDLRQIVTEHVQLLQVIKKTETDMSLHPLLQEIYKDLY

Take `O=c1[nH]cc(N(CCCl)CCCl)c(=O)[nH]1`: the Potency entry in [1], in assay [2], in assay [4], in [6], in [7] and in assay [8] was “inactive” throughout. Besides, the Potency result in [9], in assay [10], in assay [11], in assay [12], in assay [13] and in assay [14] was “inactive” in each case. Besides, the Potency entry in [15], in assay [16], in assay [17] and in assay [18] was “inactive” each time. In addition, the compound was classed as inactive in [3] and in assay [5].
As for `CCCCNCC(O)c1ccc(O)cc1` (centres undefined), the Potency result in assay [2], in [7], in assay [8], in [9], in assay [19] and in assay [10] was “inactive” throughout. For the same compound, the Potency entry in assay [11], in assay [12], in assay [13], in assay [17] and in [18] was “inactive” throughout. The call in assay [3] and in [5] was inactive.
For `CNC(=O)OCC[N+](C)(C)C`, the Potency result in assay [1], in [2], in assay [6], in assay [7], in assay [20] and in assay [8] was “inactive” each time. The Potency entry in assay [9], in assay [19], in assay [10], in assay [12], in assay [13] and in assay [14] was “inactive” each time. Further, the Potency entry in assay [15], in [17] and in [18] was “inactive” in each case. Also, the result in [3] and in assay [5] was inactive.
As for `CC(=O)OCC(=O)[C@H]1CC[C@H]2[C@@H]3CC[C@H]4C[C@H](O)CC[C@]4(C)[C@H]3C(=O)C[C@]12C`, the Potency result in [1], in [2], in [4], in assay [6], in assay [7] and in assay [20] was “inactive” throughout. The Potency entry in assay [8], in [9], in [19], in assay [10], in [12] and in assay [13] was “inactive” throughout. The Potency entry in [14], in assay [15], in assay [17] and in assay [18] was “inactive” each time. The outcome in [3] and in assay [5] was inactive.
For `O=C1CN(O)C(c2ccccc2)=c2cc(Cl)ccc2=N1`, the Potency result in assay [2], in assay [6], in [7], in [20], in assay [8] and in [9] was “inactive” throughout. The Potency result in assay [19], in assay [10], in [12], in assay [13], in assay [16] and in assay [17] was “inactive” each time. The Potency entry in [18] was “inactive”. For the same compound, the call in [3] and in assay [5] was inactive.
Take `O=S(=O)(O)c1cc(O)ccc1O`: the Potency result in [1], in assay [2], in [6], in assay [7], in [20] and in assay [8] was “inactive” throughout. Also, the Potency result in assay [9], in assay [19], in [10], in [11], in assay [12] and in assay [13] was “inactive” each time. For the same compound, the call in [3] and in assay [5] was inactive.
On to `CCC1(c2cnc[nH]2)Cc2ccccc2C1`, for which the Potency result in assay [1], in assay [2], in assay [4], in assay [8], in assay [11] and in [13] was “inactive” throughout. Besides, the Potency entry in [14], in assay [15] and in [16] was “inactive” in each case. Besides, the result in assay [3] and in assay [5] was inactive. In addition, the Potency was 21.1 µM (active) and 26.6 µM (active) in assay [9]; 26.6 µM (active) in assay [19]; 26.6 µM (active) in assay [10].
